Measurements as given in PubChem BioAssay AID2284351 (EPA ToxCast).
The source made the active and inactive calls. The calls were made as follows: active = hit-call score of the fitted dose curve at least 0.9, where 1 is the maximum; inactive = score below 0.9.

Each compound was assayed against Peroxisome proliferator-activated receptor gamma (Homo sapiens) (UniProt P37231) (assay: ATG_hPPARg_EcoTox2: Attagene TRANS-FACTORIAL EcoTox-2 HepG2 Assay for human Peroxisome Proliferator-activated Receptor gamma (PPARg)).
Sequence of Peroxisome proliferator-activated receptor gamma (Homo sapiens) (P37231 whole entry, looked up): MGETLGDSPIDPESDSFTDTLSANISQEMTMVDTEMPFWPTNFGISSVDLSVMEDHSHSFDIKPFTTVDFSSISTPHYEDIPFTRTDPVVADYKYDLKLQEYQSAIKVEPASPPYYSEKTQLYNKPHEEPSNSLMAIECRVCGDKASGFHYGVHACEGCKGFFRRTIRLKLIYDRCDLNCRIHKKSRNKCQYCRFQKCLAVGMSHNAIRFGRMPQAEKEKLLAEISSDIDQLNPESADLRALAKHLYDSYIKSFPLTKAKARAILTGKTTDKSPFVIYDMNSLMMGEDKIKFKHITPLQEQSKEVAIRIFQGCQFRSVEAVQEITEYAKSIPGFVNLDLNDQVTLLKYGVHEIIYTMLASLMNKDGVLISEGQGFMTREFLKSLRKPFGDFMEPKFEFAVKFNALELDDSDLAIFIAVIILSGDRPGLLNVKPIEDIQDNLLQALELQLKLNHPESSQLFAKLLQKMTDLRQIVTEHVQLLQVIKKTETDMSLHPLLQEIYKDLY
Procedure: ATG_EcoTox2 is a cell-based, multiplexed assay created by modifying the existing Attagene TRANS-FACTORIAL system to include a panel of nuclear receptors from some or all the following species: human (Homo sapiens), african clawed frog (Xenopus laevis), rainbow trout (Oncorhynchus mykiss), japanese medaka (Oryzias latipes), and zebrafish (Danio rerio). The ECOTOX2-FACTORIAL format uses HepG2, a human liver cell line, with measurements taken at 24 hours after chemical dosing in a 24-well plate. ATG_hPPARg_EcoTox2 is one of 29 assay components calculated in the ATG_EcoTox2 assay. It is designed to make measurements of mRNA induction, a form of inducible reporter, as detected with fluorescence intensity signals by Reverse transcription polymerase chain reaction (RT-PCR) and Capillary electrophoresis technology.The assay endpoint ATG_hPPARg_EcoTox2 was analyzed in the positive analysis fitting direction relative to DMSO as the negative control and baseline of activity. Using a type of inducible reporter, measures of mRNA for gain-of-signal activity can be used to understand the reporter gene at the transcription factor-level as they relate to the gene PPARg. Furthermore, this assay endpoint can be referred to as a primary readout, because this assay has produced multiple assay endpoints where this one serves a reporter gene function. To generalize the intended target to other relatable targets, this assay endpoint is annotated to the nuclear receptor intended target family, where the subfamily is non-steroidal.
Human liver HepG2 cells are transiently transfected with multiple reporter transcription units (MRTUs) in 6-well plates using FuGene 6 reagent (Roche; 3 ml FuGene/1 mg DNA). The MRTU constructs are regulated by a cis-regulating element (promoter). Each RTU expresses a GAL4-UAS that regulates the transcription of a nearby target reporter gene sequence. A major difference between the CIS and TRANS system is that in CIS activities of endogenous TFs are measured, whereas the TRANS assay evaluates changes in activities of exogenous, chimeric NR-Gal4 proteins. […] At the end of 24 hour incubation, total RNA was isolated using TriZol reagent (Invitrogen). The isolated RNA is then reverse-transcribed using oligo(dT) primer and Mo-MLV reverse transcriptase (Invitrogen) with DNAse I (Ambion) treatment for 30 min. The one-tenth of the produced cDNA was amplified by PCR using Taq DNA polymerase (Invitrogen) and two reporter sequence-specific primers. The PCR products were fluorescently labeled by primer extension with 6-arboxyfluorescein (6-FAM) 5'-labeled reporter sequence-specific primer (2 min at 95 C, 20 s at 68 C and 10 min at 72 C) and these products were digested with 5U of HpaI (New England Biolabs) for 2h at 37 C. The fragments were purified using Qiaquick PCR columns (Qiagen), analyzed on an ABI 3130xL genetic analyzer (Applied Biosystems) with peak positions identified by using a set of X-rhodamine (ROX)-labeled MapMarker1000 molecular weight standards (BioVentures). The raw capillary electrophoresis data was processed using Attagraph software (Attagene).
With `C[C@]12C=CC(=O)C=C1CC[C@@H]1[C@@H]2C(=O)C[C@@]2(C)[C@H]1CC[C@]2(O)C(=O)CO` the outcome was “inactive”. `C=C(c1ccc(C(=O)O)cc1)c1cc2c(cc1C)C(C)(C)CCC2(C)C` was tested, and the AC50 was 1.1 µM (active). In the case of `C[C@@H]1C[C@H]2[C@@H]3CCC4=CC(=O)C=C[C@]4(C)[C@@]3(F)[C@@H](O)C[C@]2(C)[C@@]1(O)C(=O)COP(=O)(O)O`, the outcome is reported as “inactive”. `CC(C)(Oc1ccc(C2CC2(Cl)Cl)cc1)C(=O)O` (configuration not stated) was tested, and the AC50 was 37.3 µM (active). `Cc1nc(-c2ccc(C(F)(F)F)cc2)sc1C(=O)NCc1ccc(OC(C)(C)C(=O)O)cc1` was tested, and the AC50 was 1.29 µM (active). `CC(C)(Oc1ccc(CCNC(=O)c2ccc(Cl)cc2)cc1)C(=O)O` was tested, and the AC50 was 14 µM (active). For `CC(C)(Oc1ccc(Cl)cc1)C(=O)O`, the AC50 was 80.6 µM (active).
